# Substitutions are numbered along the chain they refer to.
# How the values were obtained:
# Assay in all cases: PBM; 200 nM protein, PBS
# Conditions in all cases: dsDNA, one strand shown
# [1] = biological target: CRX (Homo sapiens, UniProt O43186 26-111)
# [2] = biological target: HOXA7 (Homo sapiens, UniProt P31268 116-202)
# [3] = biological target: CRX (Homo sapiens, UniProt O43186 26-111, E42D)
# [4] = biological target: HOXA7 (Homo sapiens, UniProt P31268 116-202, W177C)
# [5] = biological target: CRX (Homo sapiens, UniProt O43186 26-111, R41L)
# [6] = biological target: PRRX1 (Homo sapiens, UniProt P54821 80-166, F113S)
# [7] = biological target: HOXB6 (Homo sapiens, UniProt P17509 132-218, K202E)
# [8] = biological target: HOXA2 (Homo sapiens, UniProt O43364 129-215, R185T)
# [9] = biological target: PITX2 (Homo sapiens, UniProt Q99697 72-157)
# [10] = biological target: HOXA2 (Homo sapiens, UniProt O43364 129-215, R185K)
# [11] = biological target: HOXA2 (Homo sapiens, UniProt O43364 129-215, Y150S)
# [12] = biological target: PRRX1 (Homo sapiens, UniProt P54821 80-166)
# [13] = biological target: HOXA2 (Homo sapiens, UniProt O43364 129-215)
# [14] = biological target: HOXB6 (Homo sapiens, UniProt P17509 132-218)
# [15] = biological target: ALX4 (Homo sapiens, UniProt Q9H161 200-286)
# [16] = biological target: ALX4 (Homo sapiens, UniProt Q9H161 200-286, Q225E)
# [17] = biological target: PROP1 (Homo sapiens, UniProt O75360 56-141)
# [18] = biological target: PROP1 (Homo sapiens, UniProt O75360 56-141, R99H)
# [19] = biological target: PROP1 (Homo sapiens, UniProt O75360 56-141, F88S)
# [20] = biological target: T1, PAX4 (Homo sapiens, UniProt O43316 9-242)
# T1 sequence: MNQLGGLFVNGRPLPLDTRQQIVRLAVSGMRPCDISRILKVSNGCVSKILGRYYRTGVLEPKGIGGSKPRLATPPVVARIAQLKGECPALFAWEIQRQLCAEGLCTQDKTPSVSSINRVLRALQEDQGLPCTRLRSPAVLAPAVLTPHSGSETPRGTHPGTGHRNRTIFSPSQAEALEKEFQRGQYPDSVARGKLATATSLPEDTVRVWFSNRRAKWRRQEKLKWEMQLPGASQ
# [21] = biological target: T2, PAX4 (Homo sapiens, UniProt O43316 9-242, F177V)
# T2 sequence: T1 sequence with F169V
# [22] = biological target: T3, PAX4 (Homo sapiens, UniProt O43316 9-242, F177Y)
# T3 sequence: T1 sequence with F169Y
# [23] = biological target: T4, PAX4 (Homo sapiens, UniProt O43316 9-242, R227W)
# T4 sequence: T1 sequence with R219W
# [24] = biological target: T5, PAX4 (Homo sapiens, UniProt O43316 9-242, R200K)
# T5 sequence: T1 sequence with R192K
# [25] = biological target: T6, PAX4 (Homo sapiens, UniProt O43316 9-242, R200Q)
# T6 sequence: T1 sequence with R192Q
# [26] = biological target: T7, NKX2-6 (Homo sapiens, UniProt A6NCS4 118-204, R150C)
# T7 sequence: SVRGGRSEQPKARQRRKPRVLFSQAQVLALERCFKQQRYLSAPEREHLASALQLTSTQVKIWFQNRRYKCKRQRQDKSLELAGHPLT
# [27] = biological target: VAX1 (Homo sapiens, UniProt Q5SQQ9 86-172)
# [28] = biological target: VAX1 (Homo sapiens, UniProt Q5SQQ9 86-172, T142I)
# [29] = biological target: VAX1 (Homo sapiens, UniProt Q5SQQ9 86-172, K157R)
# VAX1 (Homo sapiens, UniProt Q5SQQ9 86-172, K157R), sequence (Q5SQQ9 86-172 K157R): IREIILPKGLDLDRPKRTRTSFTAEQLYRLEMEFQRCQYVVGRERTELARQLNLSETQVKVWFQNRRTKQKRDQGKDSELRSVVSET
# CRX (Homo sapiens, UniProt O43186 26-111, E42D), sequence (O43186 26-111 E42D): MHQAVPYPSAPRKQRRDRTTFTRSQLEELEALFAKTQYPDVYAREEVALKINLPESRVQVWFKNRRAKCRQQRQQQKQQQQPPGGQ
# CRX (Homo sapiens, UniProt O43186 26-111, R41L), sequence (O43186 26-111 R41L): as the sequence (O43186 26-111 E42D) above, with R16L, D17E counted along it
# CRX (Homo sapiens, UniProt O43186 26-111), sequence (O43186 26-111): as the sequence (O43186 26-111 E42D) above, with D17E counted along it
# HOXA2 (Homo sapiens, UniProt O43364 129-215, R185T), sequence (O43364 129-215 R185T): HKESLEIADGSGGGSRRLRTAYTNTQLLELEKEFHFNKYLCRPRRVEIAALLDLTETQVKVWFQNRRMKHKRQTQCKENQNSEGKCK
# HOXA2 (Homo sapiens, UniProt O43364 129-215, Y150S), sequence (O43364 129-215 Y150S): as the sequence (O43364 129-215 R185T) above, with Y22S, T57R counted along it
# HOXA2 (Homo sapiens, UniProt O43364 129-215), sequence (O43364 129-215): as the sequence (O43364 129-215 R185T) above, with T57R counted along it
# ALX4 (Homo sapiens, UniProt Q9H161 200-286, Q225E), sequence (Q9H161 200-286 Q225E): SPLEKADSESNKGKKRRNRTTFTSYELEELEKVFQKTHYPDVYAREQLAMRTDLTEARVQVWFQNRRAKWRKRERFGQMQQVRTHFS
# VAX1 (Homo sapiens, UniProt Q5SQQ9 86-172), sequence (Q5SQQ9 86-172): as the sequence (Q5SQQ9 86-172 K157R) above, with R72K counted along it
# HOXB6 (Homo sapiens, UniProt P17509 132-218, K202E), sequence (P17509 132-218 K202E): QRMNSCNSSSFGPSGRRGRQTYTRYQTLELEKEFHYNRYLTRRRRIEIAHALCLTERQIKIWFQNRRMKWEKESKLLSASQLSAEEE
# HOXA7 (Homo sapiens, UniProt P31268 116-202, W177C), sequence (P31268 116-202 W177C): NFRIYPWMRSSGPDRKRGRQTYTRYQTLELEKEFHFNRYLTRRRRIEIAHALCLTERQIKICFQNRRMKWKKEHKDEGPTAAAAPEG
# HOXB6 (Homo sapiens, UniProt P17509 132-218), sequence (P17509 132-218): as the sequence (P17509 132-218 K202E) above, with E71K counted along it
# HOXA7 (Homo sapiens, UniProt P31268 116-202), sequence (P31268 116-202): as the sequence (P31268 116-202 W177C) above, with C62W counted along it
# ALX4 (Homo sapiens, UniProt Q9H161 200-286), sequence (Q9H161 200-286): as the sequence (Q9H161 200-286 Q225E) above, with E26Q counted along it
# PRRX1 (Homo sapiens, UniProt P54821 80-166, F113S), sequence (P54821 80-166 F113S): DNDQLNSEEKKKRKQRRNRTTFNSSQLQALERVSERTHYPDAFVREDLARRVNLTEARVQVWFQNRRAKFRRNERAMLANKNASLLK
# PROP1 (Homo sapiens, UniProt O75360 56-141, R99H), sequence (O75360 56-141 R99H): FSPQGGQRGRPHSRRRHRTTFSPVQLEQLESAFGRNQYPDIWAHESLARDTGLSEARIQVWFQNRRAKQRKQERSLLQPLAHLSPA
# PROP1 (Homo sapiens, UniProt O75360 56-141, F88S), sequence (O75360 56-141 F88S): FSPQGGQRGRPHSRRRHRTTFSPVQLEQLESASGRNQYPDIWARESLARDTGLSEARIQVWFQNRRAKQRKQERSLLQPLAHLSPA
# PRRX1 (Homo sapiens, UniProt P54821 80-166), sequence (P54821 80-166): as the sequence (P54821 80-166 F113S) above, with S34F counted along it
# PROP1 (Homo sapiens, UniProt O75360 56-141), sequence (O75360 56-141): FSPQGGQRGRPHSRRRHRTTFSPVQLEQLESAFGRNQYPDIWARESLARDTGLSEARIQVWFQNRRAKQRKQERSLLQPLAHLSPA
# VAX1 (Homo sapiens, UniProt Q5SQQ9 86-172, T142I), sequence (Q5SQQ9 86-172 T142I): as the sequence (Q5SQQ9 86-172 K157R) above, with T57I, R72K counted along it
# HOXA2 (Homo sapiens, UniProt O43364 129-215, R185K), sequence (O43364 129-215 R185K): as the sequence (O43364 129-215 R185T) above, with T57K counted along it
sequence,measurement,setting,value
TGCGATAA,binding signal,[1],"10.9 upbm affinity estimate (log intensity, higher = more binding, comparable within an allelic series)"
same,binding signal,[2],"9.91 upbm affinity estimate (log intensity, higher = more binding, comparable within an allelic series)"
same,binding signal,[3],"10.5 upbm affinity estimate (log intensity, higher = more binding, comparable within an allelic series)"
same,binding signal,[4],"8.8 upbm affinity estimate (log intensity, higher = more binding, comparable within an allelic series)"
same,binding signal,[5],"10.4 upbm affinity estimate (log intensity, higher = more binding, comparable within an allelic series)"
GGACCGCC,binding signal,[1],"8.02 upbm affinity estimate (log intensity, higher = more binding, comparable within an allelic series)"
same,binding signal,[6],"9.27 upbm affinity estimate (log intensity, higher = more binding, comparable within an allelic series)"
same,binding signal,[7],"8.98 upbm affinity estimate (log intensity, higher = more binding, comparable within an allelic series)"
same,binding signal,[8],"7.28 upbm affinity estimate (log intensity, higher = more binding, comparable within an allelic series)"
same,binding signal,[3],"8.13 upbm affinity estimate (log intensity, higher = more binding, comparable within an allelic series)"
same,binding signal,[9],"7.63 upbm affinity estimate (log intensity, higher = more binding, comparable within an allelic series)"
same,binding signal,[10],"10.2 upbm affinity estimate (log intensity, higher = more binding, comparable within an allelic series)"
same,binding signal,[11],"10.4 upbm affinity estimate (log intensity, higher = more binding, comparable within an allelic series)"
same,binding signal,[5],"8.16 upbm affinity estimate (log intensity, higher = more binding, comparable within an allelic series)"
same,binding signal,[12],"9.42 upbm affinity estimate (log intensity, higher = more binding, comparable within an allelic series)"
same,binding signal,[13],"7.23 upbm affinity estimate (log intensity, higher = more binding, comparable within an allelic series)"
same,binding signal,[14],"9.08 upbm affinity estimate (log intensity, higher = more binding, comparable within an allelic series)"
CTTACGAC,binding signal,[1],"10.1 upbm affinity estimate (log intensity, higher = more binding, comparable within an allelic series)"
same,binding signal,[3],"10 upbm affinity estimate (log intensity, higher = more binding, comparable within an allelic series)"
GAGGGCCC,binding signal,[1],"8.25 upbm affinity estimate (log intensity, higher = more binding, comparable within an allelic series)"
same,binding signal,[15],"7.97 upbm affinity estimate (log intensity, higher = more binding, comparable within an allelic series)"
same,binding signal,[16],"7.92 upbm affinity estimate (log intensity, higher = more binding, comparable within an allelic series)"
same,binding signal,[3],"8.06 upbm affinity estimate (log intensity, higher = more binding, comparable within an allelic series)"
same,binding signal,[17],"6.79 upbm affinity estimate (log intensity, higher = more binding, comparable within an allelic series)"
same,binding signal,[18],"6.72 upbm affinity estimate (log intensity, higher = more binding, comparable within an allelic series)"
same,binding signal,[19],"6.48 upbm affinity estimate (log intensity, higher = more binding, comparable within an allelic series)"
same,binding signal,[5],"8.14 upbm affinity estimate (log intensity, higher = more binding, comparable within an allelic series)"
AATGCTAA,binding signal,[1],"10.4 upbm affinity estimate (log intensity, higher = more binding, comparable within an allelic series)"
same,binding signal,[20],"10.9 upbm affinity estimate (log intensity, higher = more binding, comparable within an allelic series)"
same,binding signal,[3],"10.3 upbm affinity estimate (log intensity, higher = more binding, comparable within an allelic series)"
same,binding signal,[21],"10.1 upbm affinity estimate (log intensity, higher = more binding, comparable within an allelic series)"
same,binding signal,[22],"10.2 upbm affinity estimate (log intensity, higher = more binding, comparable within an allelic series)"
same,binding signal,[23],"10.2 upbm affinity estimate (log intensity, higher = more binding, comparable within an allelic series)"
CCACGCCA,binding signal,[1],"8.11 upbm affinity estimate (log intensity, higher = more binding, comparable within an allelic series)"
same,binding signal,[24],"9.43 upbm affinity estimate (log intensity, higher = more binding, comparable within an allelic series)"
same,binding signal,[20],"9.33 upbm affinity estimate (log intensity, higher = more binding, comparable within an allelic series)"
same,binding signal,[3],"8.32 upbm affinity estimate (log intensity, higher = more binding, comparable within an allelic series)"
same,binding signal,[25],"9.45 upbm affinity estimate (log intensity, higher = more binding, comparable within an allelic series)"
same,binding signal,[21],"9.5 upbm affinity estimate (log intensity, higher = more binding, comparable within an allelic series)"
same,binding signal,[22],"9.5 upbm affinity estimate (log intensity, higher = more binding, comparable within an allelic series)"
same,binding signal,[23],"9.53 upbm affinity estimate (log intensity, higher = more binding, comparable within an allelic series)"
same,binding signal,[5],"8.24 upbm affinity estimate (log intensity, higher = more binding, comparable within an allelic series)"
AGGATTAG,binding signal,[1],"13.5 upbm affinity estimate (log intensity, higher = more binding, comparable within an allelic series)"
same,binding signal,[8],"9.36 upbm affinity estimate (log intensity, higher = more binding, comparable within an allelic series)"
same,binding signal,[3],"13.5 upbm affinity estimate (log intensity, higher = more binding, comparable within an allelic series)"
same,binding signal,[9],"13.2 upbm affinity estimate (log intensity, higher = more binding, comparable within an allelic series)"
same,binding signal,[11],"10.7 upbm affinity estimate (log intensity, higher = more binding, comparable within an allelic series)"
same,binding signal,[5],"13.3 upbm affinity estimate (log intensity, higher = more binding, comparable within an allelic series)"
same,binding signal,[13],"9.15 upbm affinity estimate (log intensity, higher = more binding, comparable within an allelic series)"
CGGCACGA,binding signal,[1],"8.45 upbm affinity estimate (log intensity, higher = more binding, comparable within an allelic series)"
same,binding signal,[26],"9.55 upbm affinity estimate (log intensity, higher = more binding, comparable within an allelic series)"
same,binding signal,[3],"8.43 upbm affinity estimate (log intensity, higher = more binding, comparable within an allelic series)"
same,binding signal,[27],"6.96 upbm affinity estimate (log intensity, higher = more binding, comparable within an allelic series)"
same,binding signal,[28],"7.11 upbm affinity estimate (log intensity, higher = more binding, comparable within an allelic series)"
same,binding signal,[5],"8.41 upbm affinity estimate (log intensity, higher = more binding, comparable within an allelic series)"
same,binding signal,[29],"7.16 upbm affinity estimate (log intensity, higher = more binding, comparable within an allelic series)"

# Source: paper PMC11006913
